Results filed as inconclusive are left out. Active and inactive are the calls of the source. Rule for the calls, unless noted: active = hit-call score of the fitted dose curve at least 0.9, where 1 is the maximum; inactive = score below 0.9.
What was measured:
[1] = CCTE_Shafer_MEA_dev_firing_rate_mean: CCTE's Neural Network Formation Assay for Mean Firing Rate, Shafer Lab (AID 2284031)
Summary of the method: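 Extracellular spike frequency, AUC over DIV 5–12 recordings, in rat cortical neuron MEA cultures dosed from plating; loss direction vs DMSO.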

[2] = CCTE_Shafer_MEA_dev_per_burst_spike_percent: CCTE's Neural Network Formation Assay for Percent of Spikes in a Burst, Shafer Lab (AID 2284032)
Summary of the method: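 Value is trapezoidal AUC over recordings on days 5, 7, 9 and 12 of the well-mean fraction of spikes falling in single-electrode bursts; rat cortical cultures exposed continuously from plating, treatment renewed DIV 5 and 9, fitted downward against DMSO.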

[3] = CCTE_Shafer_MEA_dev_active_electrodes_number: CCTE's Neural Network Formation Assay for Number of Active Electrodes, Shafer Lab (AID 2284040; active = hit-call score of the fitted dose curve at least 0.9, where 1 is the maximum)
Summary of the method: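 Developing rat cortical networks on MEAs, exposed DIV 0–12. Value is the AUC of active-electrode counts (≥5 spikes/min) from days 5, 7, 9, 12, relative to DMSO.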

[4] = CCTE_Shafer_MEA_dev_burst_rate: CCTE's Neural Network Formation Assay for Burst Rate, Shafer Lab (AID 2284042)
Summary of the method: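 Primary rat cortical neurons on PEI-coated 48-well MEA plates (laminin added with cells at plating) (16 electrodes/well), exposed from plating to day 12, dosing renewed at DIV 5 and 9. Burst rate averaged over active electrodes, recorded DIV 5, 7, 9, 12, summarized as AUC; loss versus DMSO.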

[5] = CCTE_Shafer_MEA_dev_bursting_electrodes_number: CCTE's Neural Network Formation Assay for Number of Bursting Electrodes, Shafer Lab (AID 2284043; active = hit-call score of the fitted dose curve at least 0.9, where 1 is the maximum)
Summary of the method: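 Rat cortical primary neurons, 48-well MEA, 16 electrodes/well; dosing DIV 0–12, re-dosed with full media change DIV 5, 9. Recordings DIV 5/7/9/12, AxIS adaptive spike detector; bursting electrode = ≥1 burst/2 min. AUC across days; loss of signal vs DMSO.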

[6] = CCTE_Shafer_MEA_dev_per_burst_interspike_interval: CCTE's Neural Network Formation Assay for Burst Interspike Interval, Shafer Lab (AID 2284044)
Summary of the method: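 Rat cortical primary cultures, 16 electrodes/well; compound from plating, renewed with full media change DIV 5 and 9. Spikes via adaptive detector; per-burst ISI well-mean over active bursting electrodes; AUC of DIV 5/7/9/12 recordings; loss-direction fit vs DMSO.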

[7] = CCTE_Shafer_MEA_dev_interburst_interval_mean: CCTE's Neural Network Formation Assay for Mean Interburst Interval, Shafer Lab (AID 2284046);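 note: well-mean interburst interval of bursting electrodes as AUC over four recording days; curve fitted for decrease in interburst interval relative to DMSO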
Summary of the method: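 Recordings on days 5, 7, 9 and 12 give well-mean interburst interval across actively bursting electrodes, summarized as area under the curve. Cultures: rat cortical neurons, continuous exposure from day 0, compound renewed at feeds; decrease analyzed versus DMSO.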

[8] = CCTE_Shafer_MEA_dev_network_spike_number: CCTE's Neural Network Formation Assay for Number of Network Spikes, Shafer Lab (AID 2284048);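 note: synchronized bursts across electrodes counted on days 5 7 9 12 and integrated as AUC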
Summary of the method: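 Rat cortical primary cultures on 48-well MEA (16 electrodes/well); continuous exposure DIV 0–12, full medium and treatment exchange DIV 5, 9. Readout: network spike count, AxIS adaptive detection, recordings DIV 5/7/9/12 collapsed to AUC; loss-of-signal fit, DMSO baseline.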

[9] = CCTE_Shafer_MEA_dev_network_spike_peak: CCTE's Neural Network Formation Assay for Mean Number of Electrodes in Network Spike, Shafer Lab (AID 2284049);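 note: fitted for loss of signal meaning fewer electrodes in network spikes than DMSO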
Summary of the method: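 Network-spike peak electrode count from recordings on days 5, 7, 9 and 12 was combined as trapezoidal area under the curve. Rat cortical cultures were treated continuously from plating, with compound renewed at each feed (DIV 5, 9); fits versus DMSO.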

[10] = CCTE_Shafer_MEA_dev_spike_duration_mean: CCTE's Neural Network Formation Assay for Mean Spike Duration, Shafer Lab (AID 2284051);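 note: mean network spike duration pooled as area under curve over DIV 5 to 12 recordings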
Summary of the method: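 Primary rat cortical neurons on 16-electrode MEA wells (PEI-coated, laminin in plating drop), exposed from plating through DIV 12 with compound renewed at DIV 5 and 9. Mean network-spike duration recorded DIV 5, 7, 9, 12; trapezoidal AUC across days, DMSO baseline.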

[11] = CCTE_Shafer_MEA_dev_network_spike_duration_std: CCTE's Neural Network Formation Assay for Standard Deviation of Network Spike Duration, Shafer Lab (AID 2284052);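 note: area under curve of spike duration SD across recording days 5 to 12; hits are decreases in network spike duration SD versus DMSO vehicle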
Summary of the method: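 Primary rat cortical neurons on PEI-coated 16-electrode MEA wells, exposed from plating day 0 through day 12 with compound renewed at DIV 5 and 9. Network spike duration SD recorded on days 5, 7, 9, 12, collapsed as trapezoidal AUC; loss-of-signal fit versus DMSO.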

[12] = CCTE_Shafer_MEA_dev_per_network_spike_spike_number_mean: CCTE's Neural Network Formation Assay for Mean Number of Spikes in a Network Spike, Shafer Lab (AID 2284053)
Summary of the method: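 Primary rat cortical neurons on 48-well, 16-electrode MEA plates were exposed from plating to DIV 12, with dosing renewed on DIV 5 and 9. Spikes per network spike (0.05 s peak window) were recorded on DIV 5, 7, 9 and 12 and collapsed as trapezoidal AUC versus DMSO.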

[13] = CCTE_Shafer_MEA_dev_LDH: CCTE's Lactate Dehydrogenase Assay for Cytotoxicity in the Neural Network Formation Assay, Shafer Lab (AID 2284068; active = hit-call score of the fitted dose curve at least 0.9, where 1 is the maximum;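 note: exposure for twelve days from plating with re-dosing on DIV 5 and 9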)
Summary of the method: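 Primary rat cortical neurons were plated on PEI/laminin MEA plates and exposed from day 0 for twelve days, with compound renewed at DIV 5 and 9. Cytotoxicity was determined by spectrophotometric LDH assay relative to DMSO.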

[14] = CCTE_Shafer_MEA_dev_AB: CCTE's Alamar Blue Assay for Cytotoxicity in the Neural Network Formation Assay, Shafer Lab (AID 2284083; active = hit-call score of the fitted dose curve at least 0.9, where 1 is the maximum;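 note: twelve days of exposure from plating with re-dosing on DIV 5 and 9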)
Summary of the method: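 Primary rat cortical neurons on PEI-coated 48-well MEA plates, 1.5 x 10^5 cells/well in laminin drop; compound exposure from day 0 of plating for twelve days, renewed at medium changes on DIV 5 and 9. Viability read as resazurin reduction by fluorescence, relative to DMSO.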

[15] = CCTE_Shafer_MEA_dev_mutual_information_norm: CCTE's Neural Network Formation Assay for Mutual Information Normalization, Shafer Lab (AID 2284091)
Summary of the method: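 Neurons from rat cortex were seeded at 1.5 x 10^5 cells/well onto PEI-coated MEAs in a laminin drop, then exposed to compound from day 0 for twelve days. Network recordings on four days gave mutual information, summarised by AUC relative to DMSO.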

[16] = CCTE_Shafer_MEA_dev_correlation_coefficient_mean: CCTE's Neural Network Formation Assay for Mean Correlation Coefficient, Shafer Lab (AID 2284093)
Summary of the method: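 Spontaneous activity recorded on days 5, 7, 9 and 12 post-plating; pairwise spike correlations are averaged across active electrodes and collapsed to an area-under-curve. Rat cortical cultures are dosed from plating through 12 days, with compound renewed at media changes.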

[17] = UKN2_HCS_IMR90_neural_migration: University of Konstanz (UKN) Leist Lab Neural Crest Cell Migration Assay in human induced IMR90 Pluripotent Stem Cells (UKN2) (AID 2284204); details: actives raise or lower the signal
Summary of the method: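 Stopper-exclusion migration (cMINC), human iPSC-derived neural crest cells; N2-S + EGF/FGF; compound added 24 h post-stopper removal, 24 h exposure. Readout: calcein-AM/Hoechst 30 min, HCS fluorescence imaging; bidirectional fitting, DMSO baseline.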

[18] = IUF_NPC1b_proliferation_BrdU_72hr: Leibniz Research Institute for Environmental Medicine (IUF) 72-hour Neural Progenitor Cell Bromodeoxyuridine (BrdU) Proliferation Assay (NPC1b) (AID 2284207)
Summary of the method: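 Luminescent BrdU ELISA measured DNA synthesis during the last 16 h of a 72 h exposure of primary human neural progenitor spheres grown with EGF and FGF. Signal was fitted relative to DMSO controls.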

[19] = IUF_NPC1a_proliferation_area_72hr: Leibniz Research Institute for Environmental Medicine (IUF) 72-hour Neural Progenitor Cell Proliferation Area Assay (NPC1a) (AID 2284208)
Summary of the method: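 Read-out: increase in sphere area over 72 h by automated phase-contrast imaging, fitted in positive direction versus DMSO baseline. One hNPC sphere (0.25-0.35 mm) per well in EGF/FGF medium; growth-factor withdrawal served as positive control.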

[20] = IUF_NPC1_viability_72hr: Viability Assessment at 72 hours in the Leibniz Research Institute for Environmental Medicine (IUF) Neural Progenitor Cell Proliferation Assay (NPC1) (AID 2284209)
Summary of the method: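 Three-day continuous exposure of human neural progenitor spheres under EGF/FGF-driven proliferation; cell viability scored by alamar blue signal versus DMSO.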

[21] = CCTE_Mundy_HCI_Cortical_Synap_Neur_Matur_NeuriteSpotCountPerNeuriteLength: CCTE's Synaptogenesis and Neurite Maturation Assay in rat cortical cells for Neurite Spot Count per Neurite Length, Mundy Lab (AID 2284210)
Summary of the method: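 Read-out: synaptophysin puncta counted along MAP2-stained neurites, normalised to neurite length, by automated high-content imaging. Rat cortical cells; AraC DIV 5; chemical dosing DIV 7; termination DIV 12. DMSO baseline.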

[22] = CCTE_Mundy_HCI_Cortical_Synap_Neur_Matur_BPCount: CCTE's Synaptogenesis and Neurite Maturation Assay in rat cortical cells for Branch Point Count, Mundy Lab (AID 2284211)
Summary of the method: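 In this multiplexed morphology assay, cortical cells from rat receive chemicals at DIV 7 and are fixed at DIV 12, then immunostained and imaged; branch points are counted, with DMSO as baseline.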

[23] = CCTE_Mundy_HCI_Cortical_NOG_NeuriteCount: CCTE's Neurite Outgrowth Assay in rat cortical cells for Neurite Count, Mundy Lab (AID 2284212);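 note: cells fixed about two days after chemical exposure began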
Summary of the method: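 Rat cortical primary cells; compound added 2 h post-plating, 1/10 dilution of working solution. Anti-betaIII-tubulin/AF488 ICC; ArrayScan neurite count vs DMSO.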

Measured: AC50

CCOP(=O)(OCC)SCSCC
active: [9] 49.8 µM | [23] 78.6 µM
inactive: all other assays above

Source: PubChem BioAssay (EPA / NIEHS)
